MARV entry inh: blocks Marburg virus binding to or entry into cells. Marburg virus pseudotyped entry inhibition, cell reporter. Potency, µM (titrated, usually from 37.8 µM), usual class: inhibitors. actives 1.8% (n = 300,000); calls by dose curve; tested in HEK293 cells
FMDV antiviral: foot and mouth disease virus antiviral activity | FMDV antiviral cell-based qHTS | Potency, µM (titrated, usually from 57.9 µM), actives largely listed as inhibitors | actives 1.2% (n = 410,000) | AID 1159524; calls by dose curve; tested in HEK293T cells; also: read-out not given here; nearly all actives have a fitted effect of over 45% in size
Lassa entry inh: blocks Lassa virus binding to or entry into cells | Lassa virus pseudotype entry inhibition, cell reporter | Potency, µM (doses to about 37.9 µM), most hits filed as inhibitors | actives 1.2% (n = 300,000) | AID 540256; calls by dose curve; tested in HEK293 cells; also: nearly all actives have a fitted effect of over 50% in size
HCMV antiviral: inhibitors of human cytomegalovirus; HFF cells, HCMV-luciferase reporter, 72 h; stronger effect = lower value; activity change, negative = inhibition, % at 57.5 µM; actives 4.5% (n = 410,000); in the data active = activity change below about -60%; inconclusive = no clear call, values can overlap the other calls; inactive = above about -39%
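Steps: HFFs plated, 16 h 37C; compounds added; HCMV-luciferase added to MOI 1 PFU/cell; 72 h 37C; OneGlo reagent, 5 min room temperature; luminescence read, normalized to controls.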
HCV inhibitor: HCV inhibition; Huh7.5.1 HCVcc-Cre infection, luciferase reporter, 44 h; Potency, µM (doses to about 41.8 µM), hits mostly inhibitors; actives 3.4% (n = 340,000); AID 651820; active = well fitted inhibition curve with a large enough effect; inconclusive = small, poorly fitted or top-dose-only effect, or another doubt; inactive = no such curve, though single readings can be large or run the other way
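1,000 cells/well; 4 h culture; + compound; + HCVcc-Cre (~0.5 moi); 44 h; luciferase substrate, RT 15 min; read 15 sec.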
SARS PLP yeast: blocks SARS-CoV papain-like protease in a yeast assay. AID 485353. Potency, µM (top dose mostly 32.9 µM), most hits filed as activators. actives 0.19% (n = 330,000). S. cerevisiae expressing SARS-CoV PLpro, growth rescue; calls by dose curve; also: nearly all actives have a fitted effect of over 55% in size
Of the large screens only hits and unclear results are named; the others gave an inactive call. In the library only some 8% were active in any assay of this set; here they are far more common.

CC(C)(C)C1CCC(OC(=O)C[N+]2(C)CCCCC2)CC1 (centres undefined)	HCMV antiviral -62
COCCCN=C1NN=C(c2cc(C)n(Cc3ccco3)c2C)CS1	MARV entry inh 16µM, Lassa entry inh inconclusive
Cn1c(=O)c2cc(NC(=O)NCc3ccc(F)cc3)ccc2n1C/C=C/c1ccccc1	HCMV antiviral -62.9 (no result: MARV entry inh, Lassa entry inh, HCV inhibitor, SARS PLP yeast)
COc1ccc(N(Cc2nc3cc(C)c(C)cc3[nH]2)Cc2nc3cc(C)c(C)cc3[nH]2)cc1	none (no result: MARV entry inh, FMDV antiviral, Lassa entry inh, HCV inhibitor, SARS PLP yeast)
COc1cccc([C@H]2Oc3ccc(OC)cc3/C(=N\OCC[C@@H]3C=C[C@H](OC(C)=O)[C@@H](COC(C)=O)O3)[C@@H]2O)c1	none (no result: FMDV antiviral, Lassa entry inh, HCMV antiviral, HCV inhibitor, SARS PLP yeast)
COc1ccc2c(C)cc(N3CCOCC3)nc2c1	Lassa entry inh inconclusive, HCV inhibitor 25.1µM
COc1cccc(NC(=O)CNC(=O)Cn2c(C)cc3ccccc3c2=O)c1	MARV entry inh inconclusive (no result: HCV inhibitor, SARS PLP yeast)
CC1CCCCN1Cc1c(O)ccc2c(=O)c(-c3nc4ccccc4s3)c(N)oc12 (centres undefined)	MARV entry inh 2.5µM, FMDV antiviral inconclusive, Lassa entry inh inconclusive, HCV inhibitor 10µM
O=C(N/N=C\c1cccc(OC(=O)c2ccco2)c1)c1ccc2c(c1)OCO2	MARV entry inh inconclusive, FMDV antiviral inconclusive, Lassa entry inh 15µM
CC1(C)N=C(SCC(=O)Nc2ccc(Cl)cc2)C(c2ccc(Cl)cc2)=N1	FMDV antiviral 22.4µM, HCV inhibitor 12.6µM
CC(=O)c1cccc(NC(=O)c2ccc3nc(C(C)C)oc3c2)c1	none (no result: MARV entry inh, HCV inhibitor, SARS PLP yeast)
CCOC(=O)C1=C(c2ccccc2)N=c2s/c(=C\c3cccc(O)c3)c(=O)n2C1c1cccs1 (centres undefined)	MARV entry inh inconclusive, Lassa entry inh 16µM, HCV inhibitor 32µM (no result: FMDV antiviral)
O=C1COc2ccc(S(=O)(=O)N3CCN(c4cccc(C(F)(F)F)c4)CC3)cc2N1	Lassa entry inh inconclusive, HCV inhibitor inconclusive
CCN(CC)c1ccc(/C=C/[N+](=O)[O-])cc1	MARV entry inh inconclusive, FMDV antiviral inconclusive, Lassa entry inh inconclusive, HCMV antiviral -114.0
C#CCCCO/N=C1\C[C@@H](O)[C@@H](O)[C@@H]2[C@@H]3C(=O)N(C[C@@H]4CCCO4)C(=O)[C@@H]3CC[C@@H]12	none (no result: FMDV antiviral, Lassa entry inh, HCMV antiviral, HCV inhibitor, SARS PLP yeast)
Cc1ccc(N2C(=O)/C(=C\c3ccc(C(C)C)cc3)N=C2SC2CCOC2=O)cc1 (centres undefined)	MARV entry inh 6.31µM, Lassa entry inh 5.01µM, HCV inhibitor inconclusive
COc1ccc(C)cc1-n1nnnc1SCc1cc(=O)n2cc(C)ccc2n1	FMDV antiviral 16µM, Lassa entry inh inconclusive, HCMV antiviral -72, HCV inhibitor inconclusive
Nc1nc2n[nH]nc2c(=O)[nH]1	HCMV antiviral -96, HCV inhibitor inconclusive (no result: MARV entry inh, Lassa entry inh, SARS PLP yeast)
CN(Cc1ccc(Cl)cc1Cl)C(=O)c1cc(=O)c2ccccc2o1	HCMV antiviral -63
O=C(O)CCCCCN1C(=O)/C(=C\c2ccncc2)SC1=S	HCMV antiviral -99
CC(=O)c1c(N2CCCC2)[nH]c(-c2ccccc2)nc1=S	HCV inhibitor 22µM, SARS PLP yeast inconclusive
CC(=O)S[C@@H]1CC2=CC(=O)CC[C@@]2(C)[C@H]2CC[C@]3(C)[C@H](CC[C@@]34CCC(=O)O4)[C@H]12	none (no result: FMDV antiviral, Lassa entry inh, HCMV antiviral, HCV inhibitor, SARS PLP yeast)
Cn1cc([N+](=O)[O-])c(C(=O)Nc2ccc(Br)cn2)n1	HCMV antiviral -65, HCV inhibitor 11µM
COc1ccc(/C=C2\SC(=S)N(CCCC(=O)NNC(=O)c3ccccc3O)C2=O)cc1	MARV entry inh inconclusive, FMDV antiviral 4.5µM, Lassa entry inh 2.2µM, HCMV antiviral -75, HCV inhibitor inconclusive
O=C(CCl)N(c1ccccc1)C1CCCCC1	MARV entry inh inconclusive, FMDV antiviral inconclusive, Lassa entry inh inconclusive, HCMV antiviral -113, HCV inhibitor 4µM
COc1cccc(NC(=O)CSc2nc3n[nH]c(C)c3c(=N)n2-c2cccc(OC)c2)c1	MARV entry inh inconclusive, HCV inhibitor 10µM
COC(=O)c1ccccc1NC(=O)CCc1c(C)nc2c(c(C)nn2-c2ccccc2)c1C	none (no result: HCV inhibitor, SARS PLP yeast)
COc1ccc(-c2cc3c(=O)n(CC(=O)Nc4cc(F)ccc4F)ccn3n2)cc1OC	none (no result: MARV entry inh, HCV inhibitor, SARS PLP yeast)
Cc1ccc(-c2c[n+](CC(=O)Nc3cc(=O)n(C)c(=O)n3C)c3n2CCC3)cc1	HCMV antiviral -68
Cc1ccc(S(=O)(=O)c2nnn3c2nc(NCc2ccc4c(c2)OCO4)c2sccc23)cc1	none (no result: MARV entry inh, HCV inhibitor, SARS PLP yeast)
COc1cc(/C=C/C(=O)c2ccc3c(c2)OCO3)cc(Cl)c1O	MARV entry inh inconclusive, HCMV antiviral -62
COc1ccc(-c2oc(=O)c3cc(OC)c(OC)cc3c2C#CCCCO)cc1	HCV inhibitor inconclusive (no result: MARV entry inh, Lassa entry inh)
O=C(N/N=C/c1cc([N+](=O)[O-])ccc1O)c1cccc2cc[nH]c12	HCMV antiviral -80, HCV inhibitor inconclusive (no result: MARV entry inh, Lassa entry inh)
COc1ccc([C@@H]2C(C(=O)N3CCCC3)CC(=O)N2C(=O)CCc2ccccc2)cc1 (some centres undefined)	none (no result: MARV entry inh, FMDV antiviral, Lassa entry inh, HCV inhibitor, SARS PLP yeast)
CCc1nn(CC(=O)NCCc2ccc(OC)cc2OC)c(=O)c2cc3c(OC)cccc3n12	none (no result: Lassa entry inh, HCV inhibitor, SARS PLP yeast)
CC(=O)OC1CC[C@]2(C#N)[C@H]3CC[C@]4(C)[C@H](C5C=CC(=O)O5)CCC4(O)C3CCC2(O)C1 (some centres undefined)	FMDV antiviral inconclusive, HCMV antiviral -93 (no result: MARV entry inh, Lassa entry inh)
CCn1c(=O)c2c(nc3n2CCCN3CCc2ccc(OC)c(OC)c2)n(C)c1=O	FMDV antiviral inconclusive
CCN(c1ccccc1C)S(=O)(=O)c1nnc(NC(=O)c2ccccc2C)s1	Lassa entry inh inconclusive (no result: MARV entry inh, HCV inhibitor, SARS PLP yeast)
O=C1C=CN(C2OC(CO)C(O)C2O)C(=O)C1 (centres undefined)	HCMV antiviral -73 (no result: MARV entry inh, Lassa entry inh, HCV inhibitor, SARS PLP yeast)
O=C(CSc1nc2ccccc2c(=O)n1-c1ccc(F)c(Cl)c1)Nc1ccc2c(c1)CCC2	none (no result: MARV entry inh, Lassa entry inh, HCV inhibitor, SARS PLP yeast)
COc1ccccc1-c1noc(-c2ccc(NCc3cccnc3)c([N+](=O)[O-])c2)n1	none (no result: HCV inhibitor, SARS PLP yeast)
CCOC(=O)c1cc(S(=O)(=O)NCc2ccc(Cl)cc2)[nH]n1	none (no result: MARV entry inh, HCV inhibitor, SARS PLP yeast)
Cc1[nH]n(-c2ccc([N+](=O)[O-])cc2)c(=O)c1C=NCCc1c(C)[nH]c2ccccc12	MARV entry inh inconclusive, FMDV antiviral 25µM
O=C(Nc1ccc2nc(SCC(=O)N3CCCC3)sc2c1)c1ccccc1F	MARV entry inh inconclusive (no result: HCV inhibitor, SARS PLP yeast)
CCOc1ccccc1NC(=O)Nc1cc(C(=O)NCc2ccc(C)cc2)ccc1N1CCCC1	HCMV antiviral -85 (no result: MARV entry inh, HCV inhibitor, SARS PLP yeast)
CN(Cc1ccco1)C(=O)c1cc(NC(=O)C2CCC2)c2c(c1)nc(-c1ccncc1)n2C	none (no result: MARV entry inh, Lassa entry inh, HCMV antiviral, HCV inhibitor, SARS PLP yeast)
COc1ccc(NC(=O)c2ccc3c(c2)OCO3)cc1S(=O)(=O)N1CCOCC1	none (no result: MARV entry inh, Lassa entry inh)
COc1ccc(-c2noc(N3CCC(C(=O)Nc4cc(OC)ccc4OC)CC3)n2)cc1	HCV inhibitor inconclusive (no result: MARV entry inh, Lassa entry inh)
Cc1cccc(CSc2nc(N)c(C#N)c(-c3cccs3)c2C#N)c1	MARV entry inh inconclusive, FMDV antiviral inconclusive, HCV inhibitor 11µM
